# Many of the other results were omitted from the sample, so hits are more common in it than they were.
# mHTT CaM bind – inhibitors of human mutant huntingtin-calmodulin interaction | P42858 | AlphaScreen His-mHTT/GST-CaM binding, luminescence | inhibition, % at 15 µM | hit rate 3.6% among 190,000;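 also: 0% = both proteins with DMSO and 100% = one protein alone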
# Target sequence (P42858 whole entry, looked up, stated change not applied): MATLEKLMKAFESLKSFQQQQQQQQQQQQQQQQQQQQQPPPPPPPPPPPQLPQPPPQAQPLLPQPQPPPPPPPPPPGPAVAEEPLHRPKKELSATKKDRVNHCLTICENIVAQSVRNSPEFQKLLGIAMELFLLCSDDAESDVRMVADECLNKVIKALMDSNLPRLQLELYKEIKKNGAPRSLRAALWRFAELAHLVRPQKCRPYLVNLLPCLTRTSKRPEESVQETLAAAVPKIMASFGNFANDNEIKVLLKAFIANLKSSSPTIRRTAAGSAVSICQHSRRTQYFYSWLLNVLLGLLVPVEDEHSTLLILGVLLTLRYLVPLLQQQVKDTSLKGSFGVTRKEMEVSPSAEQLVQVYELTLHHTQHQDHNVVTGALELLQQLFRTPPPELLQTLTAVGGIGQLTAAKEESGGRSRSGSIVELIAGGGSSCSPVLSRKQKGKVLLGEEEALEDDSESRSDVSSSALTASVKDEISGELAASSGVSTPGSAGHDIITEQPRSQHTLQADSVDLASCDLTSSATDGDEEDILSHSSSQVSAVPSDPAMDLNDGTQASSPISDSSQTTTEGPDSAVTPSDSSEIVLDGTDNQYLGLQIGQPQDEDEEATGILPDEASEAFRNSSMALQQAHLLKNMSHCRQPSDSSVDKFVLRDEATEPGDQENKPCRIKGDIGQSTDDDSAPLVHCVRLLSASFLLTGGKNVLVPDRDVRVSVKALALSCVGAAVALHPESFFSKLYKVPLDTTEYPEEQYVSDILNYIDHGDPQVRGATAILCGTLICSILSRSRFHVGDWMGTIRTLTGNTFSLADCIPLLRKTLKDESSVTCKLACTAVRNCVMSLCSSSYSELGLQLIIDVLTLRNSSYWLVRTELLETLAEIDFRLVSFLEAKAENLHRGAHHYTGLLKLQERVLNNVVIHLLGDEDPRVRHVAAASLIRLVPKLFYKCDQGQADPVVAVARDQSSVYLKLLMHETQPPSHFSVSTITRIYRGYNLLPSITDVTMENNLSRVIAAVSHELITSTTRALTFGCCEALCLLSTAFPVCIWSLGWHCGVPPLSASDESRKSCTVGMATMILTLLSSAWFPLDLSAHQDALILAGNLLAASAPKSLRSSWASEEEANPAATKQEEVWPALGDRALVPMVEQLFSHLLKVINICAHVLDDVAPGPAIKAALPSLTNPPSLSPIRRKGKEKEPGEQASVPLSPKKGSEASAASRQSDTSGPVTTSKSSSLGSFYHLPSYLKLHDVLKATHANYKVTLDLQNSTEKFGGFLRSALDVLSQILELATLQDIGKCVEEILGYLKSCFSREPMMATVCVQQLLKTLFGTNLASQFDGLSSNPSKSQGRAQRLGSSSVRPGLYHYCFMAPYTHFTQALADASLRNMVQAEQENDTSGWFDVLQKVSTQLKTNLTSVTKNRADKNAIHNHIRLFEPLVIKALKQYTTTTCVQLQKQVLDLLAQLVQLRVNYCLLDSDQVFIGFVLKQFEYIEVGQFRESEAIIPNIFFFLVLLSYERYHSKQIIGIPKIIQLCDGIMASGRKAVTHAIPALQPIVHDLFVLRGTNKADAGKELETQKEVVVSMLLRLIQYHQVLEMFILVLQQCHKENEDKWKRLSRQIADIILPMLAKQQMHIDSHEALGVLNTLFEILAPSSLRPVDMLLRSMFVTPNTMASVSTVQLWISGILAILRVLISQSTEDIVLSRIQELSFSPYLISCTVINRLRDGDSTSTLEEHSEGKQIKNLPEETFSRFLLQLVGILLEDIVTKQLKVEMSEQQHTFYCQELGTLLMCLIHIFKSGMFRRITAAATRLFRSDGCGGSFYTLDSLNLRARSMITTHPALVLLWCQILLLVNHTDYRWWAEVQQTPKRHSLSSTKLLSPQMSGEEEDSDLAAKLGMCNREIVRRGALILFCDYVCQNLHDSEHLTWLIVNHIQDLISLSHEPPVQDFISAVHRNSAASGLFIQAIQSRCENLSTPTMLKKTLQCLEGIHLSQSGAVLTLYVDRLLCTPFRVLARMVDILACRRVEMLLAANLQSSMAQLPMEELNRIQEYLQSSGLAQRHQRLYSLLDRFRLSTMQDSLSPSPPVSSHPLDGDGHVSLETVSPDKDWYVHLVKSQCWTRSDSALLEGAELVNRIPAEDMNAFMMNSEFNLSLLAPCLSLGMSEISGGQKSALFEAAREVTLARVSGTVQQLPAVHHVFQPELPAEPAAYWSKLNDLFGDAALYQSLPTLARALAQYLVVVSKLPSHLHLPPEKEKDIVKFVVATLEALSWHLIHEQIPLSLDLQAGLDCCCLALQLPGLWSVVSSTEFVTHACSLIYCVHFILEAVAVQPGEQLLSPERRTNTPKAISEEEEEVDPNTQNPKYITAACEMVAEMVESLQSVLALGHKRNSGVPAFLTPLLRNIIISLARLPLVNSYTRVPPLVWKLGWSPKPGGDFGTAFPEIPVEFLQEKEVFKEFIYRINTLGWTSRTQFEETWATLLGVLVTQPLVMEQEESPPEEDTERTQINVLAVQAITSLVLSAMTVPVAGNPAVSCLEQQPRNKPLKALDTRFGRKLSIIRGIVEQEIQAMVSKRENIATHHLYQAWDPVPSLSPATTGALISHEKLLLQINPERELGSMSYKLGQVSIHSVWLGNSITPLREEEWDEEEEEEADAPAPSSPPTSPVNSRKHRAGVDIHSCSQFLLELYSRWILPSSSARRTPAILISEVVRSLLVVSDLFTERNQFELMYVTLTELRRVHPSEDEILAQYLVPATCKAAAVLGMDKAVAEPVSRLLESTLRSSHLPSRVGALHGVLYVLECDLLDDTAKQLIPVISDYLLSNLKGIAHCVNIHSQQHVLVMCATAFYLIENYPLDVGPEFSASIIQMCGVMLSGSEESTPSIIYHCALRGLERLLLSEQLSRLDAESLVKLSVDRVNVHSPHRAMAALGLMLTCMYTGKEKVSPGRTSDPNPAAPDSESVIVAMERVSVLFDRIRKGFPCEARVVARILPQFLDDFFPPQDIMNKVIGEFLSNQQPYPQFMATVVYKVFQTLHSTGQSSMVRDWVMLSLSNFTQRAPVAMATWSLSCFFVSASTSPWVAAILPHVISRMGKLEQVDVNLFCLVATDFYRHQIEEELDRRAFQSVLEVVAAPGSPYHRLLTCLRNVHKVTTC
# Pf apPOL inh – Pf-apPOL DNA polymerase inhibition; AID 1794808; hit rate 0.25% among 210,000; Recombinant Pf-apPOL, molecular beacon fluorescence, 1.5 h; inhibition, % at 10 µM
# The depositor's hits bear a star; i = inactive; x = no result shown. Rule as the data show it: active = inhibition above about 50%; inactive = the rest.
SMILES,mHTT CaM bind,Pf apPOL inh
CCC(=O)NC(c1ccccc1OC)c1cc([N+](=O)[O-])c2cccnc2c1O (centres undefined),100*,-4
CCOc1ccccc1/C=C1\C(=O)Nc2ccc(Cl)cc21,64*,6
COc1cc(NS(=O)(=O)c2ccc(NC(=O)C(C)(C)C)cc2)nc(OC)n1,21,-2
Cc1nc2c(C(=O)NCc3ccc(F)cc3)cnn2c(C)c1Cc1ccc(F)cc1,51*,-8
CCc1ccc(NC(=O)Cn2nnnc2C)cc1,3,-1
COc1cc(/C=C2\Sc3ccccc3C2=O)cc([N+](=O)[O-])c1O,81*,0
CCOc1cc(/C=C(\C#N)c2nn(-c3ccccc3)c(N)c2C#N)cc(Br)c1OC,56*,-2
CCNC(=O)Nc1cc(C)ccc1N1CCCN(Cc2c(F)cccc2F)C1=O,-5,0
COc1cccc(-c2nc(C3CCCN(C(=O)c4ccccc4Cl)C3)no2)c1 (centres undefined),3,-4
Fc1ccc(F)c(CN2CCC(Cn3cnc4ccccc43)CC2)c1,-12,-5
COc1ccccc1-n1nc(C(=O)Nc2ccc(F)cc2)c2ccccc2c1=O,0,-7
CCOc1ccc(C(O)=C2C(=O)C(=O)N(c3nnc(C)s3)C2c2ccc([N+](=O)[O-])cc2)cc1 (centres undefined),17,7
COc1cc(OC)c2c(-c3ccccc3)cc(=O)oc2c1C(CCN1CCOCC1)c1ccc(N(C)C)cc1 (centres undefined),94*,-6
Cc1ccc2nc(-c3ccc(N=Cc4ccc5c(c4)OCO5)cc3O)oc2c1,60*,2
O=C(Nc1nc2ccccc2s1)C1CC(=O)N(c2ccc(Br)cc2)C1 (centres undefined),60*,1
O=CNC1CCCc2c1[nH]c1ccc(OCc3ccccc3)cc21 (centres undefined),53*,-2
O=S(=O)(c1ccc(-c2csc(=Nc3ccc(F)cc3)n2CCCO)cc1)N1CCOCC1,47,-2
O=C(Nc1ccc2c(N3CCCC3)ncnc2c1)c1cccc(Br)c1,25,4
O=C(Nc1nnc(CCc2ccccc2)s1)c1cccc(NC(=O)C(F)(F)F)c1,7,-3
CCCc1cc(=O)n(CC(=O)Nc2cc(C)on2)c(-n2nc(C)cc2C)n1,-13,-7
Cc1cccc(-c2cc3n(n2)CCCN(C(=O)c2cccc(C#N)c2)C3)c1,27,-4
COc1cccc(C(=O)N2CCN=C2SC)c1OC,5,-3
CCn1c(=O)[nH]c2ccc(Br)cc2c1=O,5,7
Cc1cc(C)cc(-n2nc3c(c2NC(=O)c2ccco2)CSC3)c1,65*,-10
N#Cc1c2c(c(NCCN3CCOCC3)n3c1nc1ccccc13)CCCC2,-4,-1
SMILES,mHTT CaM bind,Pf apPOL inh
COc1cccc(C2Oc3ccc(Cl)cc3C3CC(c4ccco4)=NN32)c1 (centres undefined),47,-12
COc1ccc(OC)c(/C=C(\C#N)c2[nH]nc(N)c2C#N)c1,61*,-64
CC(=NCc1ccccc1)c1ccc(Cl)cc1O,x,-13
COc1ccc(C=C2Oc3c(ccc4c3CN(Cc3ccncc3)CO4)C2=O)c(OC)c1OC,0,-19
O=C(CN1C(=O)S/C(=C\c2ccc(Br)cc2)C1=O)Nc1ccc(O)cc1,52*,-1
COc1cccc(S(=O)(=O)N2CCN(C(C)c3ccccc3)CC2)c1 (centres undefined),-1,4
S=c1[nH]nc(-c2ccco2)n1/N=C/C=C/c1ccco1,i,x
O=C(Nc1ccccc1F)N1CCC2(CC1)Nc1ccccc1-n1cccc12,50*,-3
COc1ccc(Cl)cc1NS(=O)(=O)c1cc2c(s1)CCN(C(=O)C1CC1)C2,21,0
OCCCc1nc2n(n1)C(c1cccc(Cl)c1)C=C(c1ccc(F)cc1)N2 (centres undefined),41,-6
COc1ccc(Nc2nc(Cl)nc(NC(C)C)n2)cc1,6,-3
COc1ccc(OC)c(C2CC(c3ccc(Br)cc3)Nc3nnnn32)c1 (centres undefined),58*,-7
O=[N+]([O-])c1ccc2nc(Nc3ccc(Cl)c(Cl)c3)c(Nc3ccc(Cl)c(Cl)c3)nc2c1,-3,x
COc1ccc(OC)c(Nc2ncc3c(n2)CCN(Cc2cccc(OC)c2OC)C3)c1,47,-3
COc1cc(/C=C2/C(=O)N(c3cccc(Cl)c3)N=C2C)c([N+](=O)[O-])cc1OC,62*,1
Cc1ccnc(Nc2nc(CC(=O)Nc3ccc4c(c3)OCCO4)cs2)c1,16,0
CC(C)c1ccc(N2CC(C(=O)NC3CCN(C)CC3)CC2=O)cc1 (centres undefined),11,0
C=CCNCCCOc1ccc(C(C)CC)cc1 (centres undefined),-6,-7
CC1CCC(NC2CCCc3c2[nH]c2ccc([N+](=O)[O-])cc32)C1 (centres undefined),19,-11
CCOc1ccc(-c2nocc2C(N)=O)cc1,0,-1
COc1cccc(C2CC(c3cccc(Br)c3)Nc3ncnn32)c1OC (centres undefined),68*,-2
C=CCn1c(NC(=O)c2ccccc2)nc2ccccc21,54*,1
COc1cccc(CNc2ccc(C)c(C)c2)c1,53*,0
Cc1ccccc1OCC(=O)Nc1ccc(-c2nc3ncccc3o2)cc1,2,-7
O=C(Nc1ccccn1)c1ccc(S(=O)(=O)NC2CCCC2)cc1,-2,-7
SMILES,mHTT CaM bind,Pf apPOL inh
Cc1cc(C(=O)NC2CCCCC2)nc2cc(-c3cccs3)nn12,-12,-5
CC(=O)N(C1=C(N(C)C)C(=O)c2ccccc2C1=O)c1cccc(Cl)c1,18,-7
CCN(CC)C(=O)c1ccc(C)cc1Cl,-1,2
CCN1CCN(C(=O)C2CCN(c3nc4ccc(-c5ccsc5)nc4s3)CC2)CC1,67*,0
COCCN1C(=O)Cc2ccccc2C1C(=O)N1CCN(c2cccc(Cl)c2)CC1 (centres undefined),67*,-4
COc1ccc(C2CC(c3ccc(Br)cc3)Nc3ncnn32)c(OC)c1OC (centres undefined),57*,0
C[N+](C)(C)CC(O)COc1ccc(C23CC4CC(CC(C4)C2)C3)cc1 (centres undefined),24,-10
Cc1ccc(C)c(N2CCN(C(=O)c3ccc(Br)cc3)C(C)C2=O)c1 (centres undefined),1,0
CCC(=O)N1CCc2cc(N3CC(C(=O)Nc4cc(C)ccc4OC)CC3=O)ccc21 (centres undefined),-4,0
Cc1ccc(C(=O)N/C(=C\c2ccco2)C(=O)N2CCN(c3ccccn3)CC2)cc1C,70*,-5
CCN(CC)C(=O)C1CCCN(Cc2ccc([N+](=O)[O-])o2)C1 (centres undefined),2,-28
CC(Oc1cccc2cccnc12)C(=O)O (centres undefined),2,-2
CCN(CC)c1ccc(/C=C2/N=C(c3ccccc3)NC2=O)cc1,88*,-5

# Screening results from PubChem BioAssay.
